Here are results for 38 molecules from article PMC13494018.

The target of this experiment is VTCN1, Q7Z7D3.
Sequence of VTCN1, Q7Z7D3 (Q7Z7D3 whole entry): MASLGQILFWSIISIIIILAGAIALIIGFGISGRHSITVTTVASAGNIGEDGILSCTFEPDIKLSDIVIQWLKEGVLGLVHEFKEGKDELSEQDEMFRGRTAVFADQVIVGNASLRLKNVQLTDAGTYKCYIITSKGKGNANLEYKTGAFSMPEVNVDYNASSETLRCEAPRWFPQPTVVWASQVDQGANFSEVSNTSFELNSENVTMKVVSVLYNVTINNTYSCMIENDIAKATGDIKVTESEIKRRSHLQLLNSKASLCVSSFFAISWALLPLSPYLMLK

B1: design_607_777643b9-bd23-49d1-80ae-2b1434974efa_640_dldesign_0_cycle1_af2pred (protein)
chain: AETEKKIKELEKKAHDAYQKAAEYYHDKNLKEAGDLYRKAAKLYAEAAKALAKGEEAPKAEEYEAKAKAYEEEAQKLKA
As to B1, the “binding in a display sort” value was “not found (inactive)”.

B2: design_607_777643b9-bd23-49d1-80ae-2b1434974efa_1207_dldesign_0_cycle1_af2pred (protein)
chain: AVAEAAQYAQEARQYAAEAEYLGKKYGKKNKEIKKYAEKAKEAAKKAREAAKKGDLEAAKEYAKKAKELAEKAEELAKKEEE
Turning to B2, the “binding in a display sort” value was “not found (inactive)”.

B3: design_606_b60ff77f-1541-4e5f-8260-46d5e5f6b85e_1785_dldesign_0_cycle1_af2pred (protein)
chain: MTPEERRARGEEELARLAKKIEEARKKAEEDGKKGSQDLFSLAERLENLAESAPEIAEEARALGEEARKLAEKLYS
In the case of B3, the “binding in a display sort” value is “not found (inactive)”.

B4: design_606_b60ff77f-1541-4e5f-8260-46d5e5f6b85e_1676_dldesign_0_cycle1_af2pred (protein)
chain: DEAVKKAKELAKKLLEEAKKAAKKGDVETVKAIAKEAKAKAEEAEKNEGFKAAAELYSAYFRIEHMAESLA
As to B4, the “binding in a display sort” value was “not found (inactive)”.

B5: design_606_b60ff77f-1541-4e5f-8260-46d5e5f6b85e_2343_dldesign_0_cycle1_af2pred (protein)
chain: DAEEHAKEAEKAIKEAKAYIEEAIKTGDSEKAHEARQKLAEAEYEAKKVYELDPEKGAKLLKKVEEVKKLLKELQK
Take B5: the “binding in a display sort” value is “not found (inactive)”.

B6: design_607_777643b9-bd23-49d1-80ae-2b1434974efa_648_dldesign_0_cycle1_af2pred (protein)
chain: SEEERRRREEAYRELSEALREARELGKRLKEAGADPEVIKRLSELLAEISETLAELRAGLANEEEIERAKEAAREALELAREELERL
For the molecule B6, the “binding in a display sort” value was “not found (inactive)”.

B7: design_607_777643b9-bd23-49d1-80ae-2b1434974efa_21_dldesign_0_cycle1_af2pred (protein)
chain: MEVEKLRKKAVEEAKKGGLGTPEEAREKRKKAEELLKEMKKAGATEEEVAKAATEAAEAYVEAKNEKYLKE
Take B7: the “binding in a display sort” value was “not found (inactive)”.

B8: design_607_777643b9-bd23-49d1-80ae-2b1434974efa_139_dldesign_0_cycle1_af2pred (protein)
chain: NEEQKKLAEEAIEEIKRLQEKAFDAVGAGDIEEAKKYLEEMEKVAKETAAKVPPEYAKKVLEALEKAKKAVESAIKAAEENEK
B8: the “binding in a display sort” value is “not found (inactive)”.

B9: design_607_777643b9-bd23-49d1-80ae-2b1434974efa_1238_dldesign_0_cycle1_af2pred (protein)
chain: SLKEALLEEAKEAIKAAKAGDASKVAAETLEMRSAAEALAKDDEEAKKFAEKTRKALELLRKDPEKGLKYAEEVAKEIIKAIE
Take B9: the “binding in a display sort” value is “not found (inactive)”.

B10: design_607_777643b9-bd23-49d1-80ae-2b1434974efa_278_dldesign_0_cycle1_af2pred (protein)
chain: SSLTLEASKKSGEAYFLLNEAEFLAKKKGDEETAKKAEEARKKLKEKLDAAKTGAEKLAAALEGLKEAEKIYKEALE
Take B10: the “binding in a display sort” value was “not found (inactive)”.

B11: design_606_b60ff77f-1541-4e5f-8260-46d5e5f6b85e_1625_dldesign_0_cycle1_af2pred (protein)
chain: MAKEKAKKEAKKLTEEAAKKIREAALKEENPLEVAKEITEEVLKKIEEIGKKAGLSEEEIEKLKKEAKKKLAAAAHEAYQERAEEEFE
Take B11: the “binding in a display sort” value was “not found (inactive)”.

B12: design_606_b60ff77f-1541-4e5f-8260-46d5e5f6b85e_2085_dldesign_0_cycle1_af2pred (protein)
chain: ERKQEAAELAERLLEKGEKGDEFTGSAYVTRAAHAIGEALGDEEVEKEIEEANKKDVKEGIKLAREKLEELRAA
As for B12, the “binding in a display sort” value was “not found (inactive)”.

B13: design_607_777643b9-bd23-49d1-80ae-2b1434974efa_351_dldesign_0_cycle1_af2pred (protein)
chain: SEEEAKKLAEEAAKKAREAAEEAEKLAKEAEKIGNKKIANKLYAYAERLKNVAESVELHAGDKEYAEKGLEVTEKLRKKAKELYKEAK
With B13, the “binding in a display sort” value is “not found (inactive)”.

B14: design_607_777643b9-bd23-49d1-80ae-2b1434974efa_649_dldesign_0_cycle1_af2pred (protein)
chain: DAAKAAAKAFAAGAIKLAEKLAKEYPEIAATMKEAIAAAKEAAKLADTDAAAGKAAASAANFTVLEAYAEAKA
Take B14: the “binding in a display sort” value was “not found (inactive)”.

B15: design_606_b60ff77f-1541-4e5f-8260-46d5e5f6b85e_1627_dldesign_0_cycle1_af2pred (protein)
chain: EEEKKKKYEELLKKAREEMEKLGKEFKKAVEKGDSKAASEAFRKAVKVAREAGEEAKKLGPEGEELEKELSQLLLEIAD
In the case of B15, the “binding in a display sort” value is “not found (inactive)”.

B16: design_606_b60ff77f-1541-4e5f-8260-46d5e5f6b85e_2122_dldesign_0_cycle1_af2pred (protein)
chain: GMEEEKERALEEIRRAREEIKKVAEELKEVDPELAKKAEKVLERAERGLEEGEKNPIAAIGMAEIVRDQLENGKKLLAEKKA
Turning to B16, the “binding in a display sort” value is “not found (inactive)”.

B17: design_606_b60ff77f-1541-4e5f-8260-46d5e5f6b85e_2244_dldesign_0_cycle1_af2pred (protein)
chain: ENKEKVKKAKETLKKARKEAEKAVKKGVLTPEQIARIQEKLHKASELIAEAEQEKGEEGKEKAEKALELAKEVLKEVKEAE
Consider B17, for which the “binding in a display sort” value was “not found (inactive)”.

B18: design_607_777643b9-bd23-49d1-80ae-2b1434974efa_665_dldesign_0_cycle1_af2pred (protein)
chain: MKETEEEIKKIEEEAKELAEKGKEKSVEEFKKEMVKFIFSLADEGAHPEAISSAARIAKESYEKLKKKEEEEKK
For B18, the “binding in a display sort” value is “not found (inactive)”.

B19: design_606_b60ff77f-1541-4e5f-8260-46d5e5f6b85e_2053_dldesign_0_cycle1_af2pred (protein)
chain: SSSLIEENKKEAKEEFNKFAIENGEKRIKEAKELLKKDPEKGKEALKKVLEEAKKLKEKNPEAGEKVEKAAEKALKEA
As to B19, the “binding in a display sort” value was “not found (inactive)”.

B20: design_606_b60ff77f-1541-4e5f-8260-46d5e5f6b85e_2039_dldesign_0_cycle1_af2pred (protein)
chain: SEEEEASKRNKELADKIREAVRNMREAYAAMQAALAAGDAAAAKAAADKALAQAKVLEELGLTSQAQSNAAKIKADLAAGLAALAA
In the case of B20, the “binding in a display sort” value is “not found (inactive)”.

B21: design_606_b60ff77f-1541-4e5f-8260-46d5e5f6b85e_2038_dldesign_0_cycle1_af2pred (protein)
chain: EAKEKAKLLKEAAKLAKEAAKAAADKEKAKKLATEAADLAIKAGDYKTNGYMESAILNAEAGNAEAAKAAAEKAAKRAEEKAKKL
For the molecule B21, the “binding in a display sort” value was “not found (inactive)”.

B22: design_607_777643b9-bd23-49d1-80ae-2b1434974efa_839_dldesign_0_cycle1_af2pred (protein)
chain: AAAAAKAQADAILADAKAKAAEALKKDPKTGAEEAAKIYRAAAAKLRALGAEVADDPEAVAYLSKVAAELYELAAEYASKAARL
Consider B22, for which the “binding in a display sort” value is “not found (inactive)”.

B23: design_607_777643b9-bd23-49d1-80ae-2b1434974efa_37_dldesign_0_cycle1_af2pred (protein)
chain: SSNKETADAIRDAVKAAQEVGKLAKEKLSPEEAKAVADELNKAIFDLVDTAASEGVDGAKAAAADVKAKVEKLKKEIAAKAAAA
With B23, the “binding in a display sort” value is “not found (inactive)”.

B24: design_606_b60ff77f-1541-4e5f-8260-46d5e5f6b85e_1975_dldesign_0_cycle1_af2pred (protein)
chain: AEAESQKVLDTAAELEADLILLGYKKPEIKEQALEDAKKVRRNAREAAGLILKDPEKGKKLAEETEKEGKELIKKYEEEV
Consider B24, for which the “binding in a display sort” value is “not found (inactive)”.

B25: design_607_777643b9-bd23-49d1-80ae-2b1434974efa_1068_dldesign_0_cycle1_af2pred (protein)
chain: MKKKASELMHEAYELAALAEAYPENAEEYYKKAKEYGEEAVKEAEKYDPEYGKKAKERAEKVTKRAKEAVEKYKKEK
B25: the “binding in a display sort” value is “not found (inactive)”.

B26: design_606_b60ff77f-1541-4e5f-8260-46d5e5f6b85e_1772_dldesign_0_cycle1_af2pred (protein)
chain: SKKEEVKERVKEVLERAKKVAERGKKAGVDINEASEMMALAYEAKAAAEAGHIEEAEKLMKKAEEKLKKLEKRAKELEA
On to B26, for which the “binding in a display sort” value was “not found (inactive)”.

B27: design_607_777643b9-bd23-49d1-80ae-2b1434974efa_1231_dldesign_0_cycle1_af2pred (protein)
chain: AEEEKKKKEEEKKRTAENKALAYEEAARHAMEQGEKGSPEQRPAAVERAREFAKRAIEADPKKGAELLKEVEAFAAKWEEEA
Turning to B27, the “binding in a display sort” value is “not found (inactive)”.

B28: design_607_777643b9-bd23-49d1-80ae-2b1434974efa_321_dldesign_0_cycle1_af2pred (protein)
chain: SKIYEEKKKEIEEAAEKAKELAKKDPEKGRKYLKEKNKKFKEFVEKLKADPKTKADAEKILKEASKKSAEVYEVIAEEEQKKRRE
For the molecule B28, the “binding in a display sort” value was “not found (inactive)”.

B29: design_607_777643b9-bd23-49d1-80ae-2b1434974efa_1272_dldesign_0_cycle1_af2pred (protein)
chain: EEAFKEAGEKALEYAEKVLKLAKKEPEVLEKAEKGLELLKKGIETGDKDLLVKARSYFLQVASYASPEVAEVAEKAAEYIDEAYILLS
As to B29, the “binding in a display sort” value is “not found (inactive)”.

B30: design_607_777643b9-bd23-49d1-80ae-2b1434974efa_981_dldesign_0_cycle1_af2pred (protein)
chain: MAEEAKKKLEQAAKLMAIAYETLAAGERGLATPEELKEAAKKAEEAAKLAKEVGKVTPEKEYYEKAAKRAEKVAKRLKELAKKIEE
With B30, the “binding in a display sort” value was “not found (inactive)”.

B31: design_606_b60ff77f-1541-4e5f-8260-46d5e5f6b85e_2269_dldesign_0_cycle1_af2pred (protein)
chain: ITEDEVVEINNKGSKEGPLWKEAADYAIKALSYKIIAELVLSSENAEEDHKKALAKAEEYEAKYKEKLEKAEKAKKEK
For the molecule B31, the “binding in a display sort” value was “not found (inactive)”.

B32: design_606_b60ff77f-1541-4e5f-8260-46d5e5f6b85e_2076_dldesign_0_cycle1_af2pred (protein)
chain: ATQAEASQAAAEASEARAELEQAAKKLKEEGKEELAKKAEEAAEEARKLLKQAQKADTDTAYKLAQEAKKKLEKELKKAKKA
With B32, the “binding in a display sort” value is “not found (inactive)”.

B33: design_606_b60ff77f-1541-4e5f-8260-46d5e5f6b85e_1708_dldesign_0_cycle1_af2pred (protein)
chain: NEAEKKLKKVAEDAEKALSEAIKASKDDPEKQKELKEKLEQVKKLYEEGLKGTPEDMAKAAAEMRQLRSEADYVLSNAK
For B33, the “binding in a display sort” value is “not found (inactive)”.

B34: design_607_777643b9-bd23-49d1-80ae-2b1434974efa_280_dldesign_0_cycle1_af2pred (protein)
chain: GAEKEKAEKIAKEKLAEGKKLAEEAKKGTPEEAKKKRKEFLEELKKLAKEGTPYLAKLLAKVAAEVSEAFAEAYAEALRK
Take B34: the “binding in a display sort” value is “not found (inactive)”.

B35: design_606_b60ff77f-1541-4e5f-8260-46d5e5f6b85e_2092_dldesign_0_cycle1_af2pred (protein)
chain: MEEEKKKKAKELGEKLVEEVKKAAEEAKKTAETGTPEDAEKAKLDLSKKVHEALSELAEIGQKYDWEEAEKAKKEVIEIGKKAVA
On to B35, for which the “binding in a display sort” value is “not found (inactive)”.

B36: design_606_b60ff77f-1541-4e5f-8260-46d5e5f6b85e_2386_dldesign_0_cycle1_af2pred (protein)
chain: KEEEFEKLKQKAAQLILESYDALSKNIEEAKKYLKEALKAAEEAKKVDPEKGEEVLKKVEKTSKSILKSMELAKKA
Regarding B36, the “binding in a display sort” value was “not found (inactive)”.

B37: design_607_777643b9-bd23-49d1-80ae-2b1434974efa_1186_dldesign_0_cycle1_af2pred (protein)
chain: KEAEIKAEAQALIDAVRAAAAAAVALAADPAAARALLTAAIGKVLEGSKEAASLALPEAVAIAREAGAAAEAAHAAAA
Take B37: the “binding in a display sort” value is “not found (inactive)”.

B38: design_607_777643b9-bd23-49d1-80ae-2b1434974efa_529_dldesign_0_cycle1_af2pred (protein)
chain: NLGEKASKATKVLVDAAKEIAKKAGEEAKAKAAAALVTLFSLFEDPEKAAKEAKALVPEKAKPIVEKAAKEADKLLN
Regarding B38, the “binding in a display sort” value is “not found (inactive)”.
